Results published in paper PMC4336329 (PLoS ONE, 2015).
In all, about 310,000 compounds went through this assay and about 14,000 (4.5%) showed an effect of 50% or more. Effects have a minus sign here. Only a selection was taken, and strong results are over-represented in it overall.

Target: human ether-à-go-go-related gene (hERG) potassium channel (human, UniProt Q12809)
Assay: primary screen, population patch clamp on CHO cells stably expressing hERG; higher = less effect of the substance
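Note: peak tail current of the secondary pulse compared with the same well before compound.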

Chain of human ether-à-go-go-related gene (hERG) potassium channel (Q12809 whole entry, looked up): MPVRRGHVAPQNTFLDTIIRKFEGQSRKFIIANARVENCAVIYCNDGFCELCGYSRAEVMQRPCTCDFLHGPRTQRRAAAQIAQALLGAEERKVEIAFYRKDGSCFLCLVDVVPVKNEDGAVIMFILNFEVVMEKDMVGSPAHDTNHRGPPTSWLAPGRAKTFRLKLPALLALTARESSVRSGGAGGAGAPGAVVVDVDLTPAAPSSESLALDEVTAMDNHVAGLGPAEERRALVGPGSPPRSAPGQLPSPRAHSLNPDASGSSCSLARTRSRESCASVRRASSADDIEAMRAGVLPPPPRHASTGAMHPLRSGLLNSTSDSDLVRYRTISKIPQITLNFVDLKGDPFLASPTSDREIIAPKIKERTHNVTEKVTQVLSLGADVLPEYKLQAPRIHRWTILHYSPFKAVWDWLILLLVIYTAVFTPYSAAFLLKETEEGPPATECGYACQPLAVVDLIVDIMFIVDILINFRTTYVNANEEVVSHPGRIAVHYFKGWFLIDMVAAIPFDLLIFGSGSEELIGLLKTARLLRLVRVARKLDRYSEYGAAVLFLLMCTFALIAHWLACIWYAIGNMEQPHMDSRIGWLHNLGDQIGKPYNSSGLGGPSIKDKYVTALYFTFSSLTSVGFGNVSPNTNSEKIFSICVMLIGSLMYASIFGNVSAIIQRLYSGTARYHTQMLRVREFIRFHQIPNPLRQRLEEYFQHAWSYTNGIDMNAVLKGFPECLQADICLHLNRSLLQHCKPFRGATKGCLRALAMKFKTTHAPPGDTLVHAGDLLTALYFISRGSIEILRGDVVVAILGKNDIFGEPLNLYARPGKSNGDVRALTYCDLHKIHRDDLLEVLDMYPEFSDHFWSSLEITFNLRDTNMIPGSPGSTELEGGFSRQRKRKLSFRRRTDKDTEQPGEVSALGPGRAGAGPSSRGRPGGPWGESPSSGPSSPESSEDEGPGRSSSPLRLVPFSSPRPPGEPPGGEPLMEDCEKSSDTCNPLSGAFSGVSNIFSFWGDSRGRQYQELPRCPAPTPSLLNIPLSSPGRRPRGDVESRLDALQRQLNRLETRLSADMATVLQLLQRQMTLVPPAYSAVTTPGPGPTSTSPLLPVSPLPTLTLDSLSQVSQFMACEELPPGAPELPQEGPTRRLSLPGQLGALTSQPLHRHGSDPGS

SMILES | hERG current change (%, negative = inhibition) at 10uM [%]
Clc1ccc(-c2ccnc(Oc3ccc4ccccc4c3)n2)cc1 | 7.34
Cc1cccc2sc(N3CCN(C(=O)c4cccs4)CC3)nc12 | -9.51
Cc1c(/C=N/NC(=O)c2cc(Br)ccc2O)c(=O)n(C)c(=O)n1C | 3.23
O=C(Nc1cccc(-c2cccc(Cl)c2)c1)C1CCN(CC2CCOC2)CC1 (stereo not drawn) | -77.2
Cl.O=C(c1ccc(Cl)c(S(=O)(=O)N2CCCCCC2)c1)N1CCN(CCO)CC1 | -34.4
CCOc1cccc(CN2CCCC(N3CCN(c4cccc(Cl)c4)CC3)C2)c1O (stereo not drawn) | -58.7
O=S(=O)(NCC(c1cccnc1)N1CCN(c2ccc(F)cc2)CC1)c1ccc(F)cc1 (stereo not drawn) | -69
CCS(=O)(=O)N1CCN(Cc2ccccc2OC)CC1.O=C(O)C(=O)O | 11.7
CN(CC1CCCN(CCc2ccc(F)cc2)C1)C(=O)CCC(N)=O (stereo not drawn) | -23.9
COc1ccc(C)cc1-n1nnnc1SCC1CCCCO1 (stereo not drawn) | -14.8
Cc1ccc(C(=O)N2CCN(c3ccc(NC(=O)c4cccnc4)cc3)CC2)cc1 | -38.8
CN1CCN(C(=O)c2cccc(S(=O)(=O)N3CCCCC3)c2)CC1 | -7.44
Cc1ccccc1NC(=O)NCC1CCN(C(=O)OC(C)(C)C)CC1 | -19.6
COc1cc(CC(=O)NCC2CCCCC2)cc(OC)c1OC | 19.6
O=C(Nc1cc(C(=O)N2CCOCC2)ccc1N1CCCC1)c1cccs1 | -75.9
Cc1cccc(C(=O)Nc2nnc(Cc3c[nH]c4ccccc34)s2)c1 | 12.7
COc1ccc(CNCC(O)(c2ccccc2)c2ccccc2)cc1OC | -60
COC(=O)c1ccc(NS(=O)(=O)c2cc3c4c(c2)C(C)C(=O)N4CCC3)cc1 (stereo not drawn) | 2.73
Cc1oc(-c2ccccc2F)nc1CSCC(=O)NC1CC1 | 3.12
CC(=O)n1cc([C@@H]2C=C(C(=O)N3CCN(Cc4ccc5c(c4)OCO5)CC3)O[C@H](OCc3ccc(CO)cc3)C2)c2ccccc21 | -17.5
CN1CCN(c2ccccc2NC(=O)COc2ccc(C3CCCCC3)cc2)CC1 | 16.8
CCCNC(=O)N(CCOC)CC1CCCN(C2Cc3ccccc3C2)C1 (stereo not drawn) | -47.8
O=C(Nc1ccccc1)C1(c2ccccc2)CC1(Cl)Cl (stereo not drawn) | -18.1

SMILES | hERG current change (%, negative = inhibition) at 10uM [%]
Clc1ccc(OCCCc2nc(-c3ccncc3)no2)c(Cl)c1 | -0.0206
COc1cc2c(C(=O)N3CCN(C)CC3)c(C)n(-c3ccccc3)c2cc1Br | -54.7
CN1CCc2nc(SCCOc3ccccc3)c(C#N)cc2C1 | -66.3
COc1ccc(NC(=O)C(c2ccccc2)N(C)C(=O)c2cnccn2)cc1 (stereo not drawn) | 1.47
COc1ccccc1-n1cnc2cc(NS(=O)(=O)c3ccc(Br)cc3)ccc21 | -3.3
CN(C)CCN1C(=O)C(O)=C(C(=O)c2ccco2)C1c1ccccc1F (stereo not drawn) | 11.9
COc1cccc(-c2ccc3nnc(SCC(=O)N4CCOCC4)n3n2)c1 | -6.27
C/C(=N\NC(=O)c1cc(-c2ccccc2C)nc2ccccc12)c1cccnc1 | -10.3
CC(=O)NC(C)c1cc(Cl)c2ccccc2c1O (stereo not drawn) | 1.04
C/C(=N/NC(=O)c1ccco1)c1cccc(NC(=O)c2ccc(C)s2)c1 | 1.1
COC(=O)C1=C[C@@H](C(=O)OC)[C@@H]2C3=C(C(=O)[C@]2(CC(C)C)NC(=O)c2ccccc2)[C@H](C)n2c(=O)n(-c4ccccc4)c(=O)n2[C@@H]3C1 | -8.87
COc1ccc(-c2cc(C(=O)N3CCN(S(=O)(=O)c4ccccc4)CC3)[nH]n2)cc1 | 8.23
Cc1cc(C)n(CC(O)COCc2ccco2)n1 (stereo not drawn) | -3.37
OCCNc1ncnc2c1c(-c1ccccc1)c(-c1ccccc1)n2Cc1ccco1 | -44.9
CNC(=S)N1CCN(CCN=Cc2c(O)n(-c3ccc(C)cc3)c(=S)[nH]c2=O)CC1 | 21.2
O=S(=O)(Nc1ccc2c(c1)OCCO2)c1cccc2nsnc12 | -11.2
COC1=C(Nc2ccccc2OC)C(=O)c2ccccc2C1=O | 0.0125
C/C(=N\Nc1nc2ccccc2[nH]1)c1ccccn1 | -72.8
Cc1cccc(NC(=O)N2C3CCCC2CC(NC(=O)C(C)(C)C)C3)c1 (stereo not drawn) | 1.47
COc1cc(CN2CCCC(C(=O)c3ccccc3SC)C2)cc(OC)c1 (stereo not drawn) | -74.4
O=C(Nc1ccc(N2CCOCC2)c(Cl)c1)c1cc2ccccc2o1 | -36.1
O=C(c1cc(-c2ccc(Cl)cc2Cl)on1)N1CCN(C(=O)c2ccco2)CC1 | -70.2
CC(NC(=O)c1ccccc1C(=O)O)c1ccc(-n2ccnc2)cc1 (stereo not drawn) | 16

SMILES | hERG current change (%, negative = inhibition) at 10uM [%]
CCCC(=O)Nc1cc(Cl)ccc1N1CCN(C(=O)CC)CC1 | -33.1
CCOc1ccccc1CN(CCc1ccc2c(c1)OCO2)Cc1ccccn1 | -64.4
O=C(Cc1ccc(Cl)cc1)N1CCN(C(=O)c2ccco2)CC1 | -12.8
CCOC(=O)C1(CCOC)CCN(Cc2nc(C(C)C)cs2)CC1 | 41
Brc1ccc(C=Nc2ccc(Nc3ccccc3)cc2)s1 | 9.59
Cc1ccc(CN2C3CCCC2CC(NC(=O)c2ccc(C)cc2)C3)cc1 (stereo not drawn) | -77.7
Nc1nc(CSc2ncn[nH]2)nc(Nc2ccc(F)cc2)n1 | 6.74
CCCCOCCCn1c(-c2ccco2)nc2nc3ccccc3nc21 | -55.9
C/C(=C\c1ccc(Br)cc1)C(=O)c1c(C)cc(C)[nH]c1=O | 8
CC(NCC(O)COc1ccccc1)C1COc2ccccc2O1 (stereo not drawn) | -46.7
CN(C)CCCCOc1cccc(Br)c1.O=C(O)C(=O)O | -23.7
O=C1C2=C(SCCS2)C(=O)N1CCCO | 4.66
CCc1ccc(C(C)NC(=O)/C(C#N)=C\c2cn[nH]c2-c2ccccc2)cc1 (stereo not drawn) | -1.91
OCC[C@H]1C[C@H](O)[C@@H](O)[C@]2(CCCc3ccccc3O2)O1 | 0.151
COC(=O)c1cc2c(ccn2-c2ccc(F)cc2)n1CC(=O)N1CCN(C(=O)c2ccco2)CC1 | -66.6
CN(c1ccccc1C(=O)Nc1cccc([N+](=O)[O-])c1)S(=O)(=O)c1ccccc1 | -63.2
COc1ccc(C2CC(c3cccs3)=NN2C(=O)CCC(=O)O)cc1 (stereo not drawn) | 10.5
CCOC(=O)N1CCN(CC(=O)Nc2ccc(F)c(F)c2F)CC1 | 7.7
Cc1ccc(NS(=O)(=O)c2ccc3c(c2)n(C)c(=O)n3C)cc1C | 14.2
Cc1ccc2nc(NCC(=O)O)nc(-c3ccccc3)c2c1 | 4.48
CCc1nc(N[C@@H](Cc2c[nH]c3ccccc23)C(=O)O)c2oc3ccccc3c2n1 | 8.39
Cc1cc(F)ccc1S(=O)(=O)NCC(c1ccc2c(c1)OCO2)N1CCOCC1 (stereo not drawn) | -16.8
CC1(C)CC(C)(c2ccc(O)cc2O)N(c2cccc(Cl)c2)C(=S)N1 (stereo not drawn) | 2.04

SMILES | hERG current change (%, negative = inhibition) at 10uM [%]
CN(CC(O)COc1ccc(S(=O)(=O)N2CCOCC2)cc1)C1CCCCC1 (stereo not drawn) | -6.74
CCc1nn(CC(=O)NCCc2ccc(S(N)(=O)=O)cc2)c(=O)c2cc3sccc3n12 | 20.1
CN(Cc1ccccc1)C(=S)Nc1cccnc1 | 9.05
COc1ccc(S(=O)(=O)NCC2CCCN(Cc3cn(C)nc3C)C2)cc1 (stereo not drawn) | 8.1
O=C(c1cccc(Cl)c1)N1CCC(N2CCC(C(=O)N3CCCC3)CC2)CC1 | -49.1
CN1CCN(C(=S)c2ccc(-c3cc(Cl)ccc3Cl)o2)CC1 | -20.7
CN(C)CC(CCCCC(CN(C)C)C(=O)c1ccccc1)C(=O)c1ccccc1 (stereo not drawn) | 9.78
CCn1cc([N+](=O)[O-])c(C(=O)N2N=C(c3ccccc3)CC2c2ccc([N+](=O)[O-])cc2)n1 (stereo not drawn) | -37.2
C=CCn1cc(CN2CCC(C(=O)Nc3cccc(-c4cccc(Cl)c4)c3)CC2)c(C)n1 | -71.5
c1ccc(-c2nnc3ccc(N4CCCC4)nn23)cc1 | 7.51
O=C(NCCOc1ccc2ccccc2c1)c1cncc(Br)c1 | 3.79
Cc1ccccc1N1CCN(C2CCCN(C(=O)c3noc4c3CCCC4)C2)CC1 (stereo not drawn) | -63.5
CC(=O)N1CCN(c2cc(N3CCc4ccccc4C3)c(F)cc2[N+](=O)[O-])CC1 | -41.3
O=C(CCNS(=O)(=O)c1cccs1)NC1CCN(Cc2ccccc2)CC1 | 9.19
Cc1cccc(C2NC(c3cccc(C)c3)C(C)C(=O)C2C)c1 (stereo not drawn) | 8.92
CN1CCN(c2nc3c(c(=O)[nH]c(=O)n3C)n2Cc2cccc(Br)c2)CC1 | -53.5
O=C(CCC1CCCC1)N1CCC(N2CCN(c3ccccc3)CC2)CC1 | -66.6
O=C(Cn1c(=O)n(CCC(=O)N2CCCCC2)c(=O)c2sccc21)NCc1ccccc1 | 5.68
O=C(O)CC(CC(=O)Nc1ccc(-c2ccccc2)cc1)c1ccccc1 (stereo not drawn) | 9.93
COc1cccc(C2CC(c3ccccc3)Nc3nc(N)nn32)c1 (stereo not drawn) | -7.93
CCCN1Cc2cccc(C(=O)N3CCN(c4ccccc4)CC3)c2C1=O | 6.02
